HepG2 tox-1 – HepG2 cytotoxicity, counter-screen for TGF-b inhibitors | HepG2 CAGA-GFP viability, ATP luminescence, 18 h | 0.76% of 410,000 active | Potency, µM (series often up to 46.1 µM), without a hit: top-dose activity change, negative = cytotoxicity, most hits filed as cytotoxic
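HepG2 CAGA-GFP cells (1000/well, DMEM with 1% FBS) received compound, then TGF-beta at 500 pg/mL final, and were incubated 18 hours at 37 degrees C. Viability was read by CellTiter-Glo luminescence. Media-only wells were set as complete cell-killing and DMSO as no toxicity.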
HT1080 IDH1KD tx – HT-1080 IDH1 knockdown cell toxicity (counter line) | 2% of 360,000 active | Potency, µM (titrated, usually from 46.1 µM), without a hit: at the highest dose activity, negative = toxicity, usual class: cytotoxic | HT-1080 IDH1 knockdown viability, ATP luminescence, 48 h;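 further: 0% = DMSO wells and -100% = cell-free medium wells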
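In this qHTS, HT-1080 cells depleted of IDH1 are exposed for 48 h at 37 °C to compound titrations. Toxicity is scored from CellTiter-Glo luminescence, with DMSO as full viability and medium alone as none.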
TGFb inhibitor – inhibitors of TGF-b signaling; 1.2% of 410,000 active; HepG2 CAGA-GFP TGF-b/SMAD3 reporter, GFP fluorescence, 18 h; TGF-beta stimulated, 500 pg/mL final; Potency, µM (doses to about 46.1 µM), for inactives: top-dose activity, negative = inhibition, usual class: inhibitors; further: on the % scale 0 is the no-effect control and ±100 the full control effect; nearly all actives have a fitted effect of over 65% in size
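Smad-responsive CAGA-GFP expression was quantified in HEPG2 cells exposed to compounds and 500 pg/mL final TGF-beta for 18 h at 37 degrees C; unstimulated wells defined full inhibition.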
ATXN2 expr inh – inhibitors of ATXN2 expression. HEK-293 ATXN2-luciferase reporter, luminescence, 24 h. Potency, µM (top dose mostly 57 µM), for the others: top-dose activity change, negative = inhibition, usual class: inhibitors. 0.72% of 360,000 active. AID 1745845; further: on the % scale 0 is the no-effect control and ±100 the full control effect; nearly all actives have a fitted effect of over 55% in size
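ATXN2-luciferase reporter cells (luciferase flanked by upstream and downstream ATXN2 gene portions) were treated 24 h at 37 °C with compounds at up to 57 uM. SteadyGlo luminescence gave expression; GF-AFC fluorescence gave viability.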
HT1080NT lethal – kills 2HG-producing HT-1080-NT fibrosarcoma cells; 1.6% of 360,000 active; AID 686970; Potency, µM (titrated, usually from 46.1 µM), for the others: at the top dose activity, negative = less viability, usual class: cytotoxic; HT-1080-NT fibrosarcoma viability, CellTiter-Glo ATP luminescence, 48 h;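 further: NT is the 2HG producing partner of a matched IDH1 knockdown line; 0% = DMSO-treated cells and -100% = media-only wells without cells; nearly all actives have a fitted effect of over 55% in size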
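Toxicity toward the 2HG-producing NT line was scored as %Activity, normalised to DMSO and no-cell wells, from CellTiter-Glo luminescence after 48 hours' treatment.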
S2 tox – reduces viability in counter-screen for ATXN expression inhibitors; Potency, µM (top dose mostly 56.7 µM), actives largely listed as cytotoxic; S2 cells (HEK-293 line with an ATXN2-luciferase reporter) viability, CellTiter-Fluor protease fluorescence, 24 h; 0.49% of 400,000 active; further: nearly all actives have a fitted effect of over 40% in size
TGFb CAGA inh – TGF-b pathway inhibition, cherry-pick retest; 63% of 1,600 active; Potency, µM (doses to about 46.1 µM), for inactives: at the highest dose activity, negative = inhibition, actives largely listed as inhibitors; HepG2 CAGA-GFP TGF-b reporter, GFP fluorescence, 18 h; cells stimulated with TGF-beta, 500 pg/mL; shares compounds with TGFb inhibitor; further: on the % scale 0 is the no-effect control and ±100 the full control effect; nearly all actives have a fitted effect of over 65% in size
HepG2 tox-2 – toxic to HepG2 cells in TGF-b counterscreen; shares compounds with TGFb inhibitor; HepG2 CAGA-GFP viability, ATP luminescence, 18 h; cells stimulated with TGF-beta, 500 pg/mL; Potency, µM (highest dose often 46.1 µM), inactives show at the highest dose activity, negative = cytotoxicity, most hits filed as inhibitors; 27% of 1,600 active; further: on the % scale 0 is the no-effect control and ±100 the full control effect; nearly all actives have a fitted effect of over 70% in size
TGFb CCL64 inh – TGF-b inhibition, CCL64 orthogonal assay | shares compounds with TGFb inhibitor | CCL64 CAGA-GFP reporter, TGF-b stimulated, GFP fluorescence, 18 h | Potency, µM (series often up to 46.1 µM), inactives show top-dose activity, negative = inhibition, most hits filed as inhibitors | 41% of 1,600 active; further: nearly all actives have a fitted effect of over 65% in size
TGFb COP inh – TGF-b inhibition validated with COP promoter. HepG2 COP-GFP TGF-b reporter, GFP fluorescence, 18 h; cells stimulated by added recombinant TGF-beta. shares compounds with TGFb inhibitor. Potency, µM (series often up to 46.1 µM), inactives show at the top dose activity, negative = inhibition, hits mostly inhibitors. 3% of 1,600 active; further: nearly all actives have a fitted effect of over 70% in size
* = called active by the depositor; i = inactive; ? = inconclusive; · = no result shown. In the library only some 3.9% were active in any assay of this set; here they are far more common. The call rests on the fitted dose curve; in most records, active means well fitted curve in the direction sought with a large enough effect; inconclusive means small, poorly fitted or top-dose-only effect, or another doubt; inactive means no such curve, though single readings can be large; an effect the other way counts as inactive or inconclusive. Potency means the concentration at half of the fitted maximal effect.

SMILES	HepG2 tox-1	HT1080 IDH1KD tx	TGFb inhibitor	ATXN2 expr inh	HT1080NT lethal	S2 tox	TGFb CAGA inh	HepG2 tox-2	TGFb CCL64 inh	TGFb COP inh
CN(C(=O)c1ccc(NC(=O)Cc2cccc(NC(=O)C3CCN(C(=O)CCc4ccccc4)CC3)c2)cc1)C1CCCC1	-10%	-10%	13µM*	-16%	-9%	i	?	-2%	13%	7%
CCOc1ccc(CN2CCN(C(=O)c3cccc4ccccc34)CC2)cc1	-41%	?	?	?	?	i	9.2µM*	?	3%	2%
NC1=C(Br)C(=O)c2ncccc2C1=O	2.8µM*	3.3µM*	2.8µM*	5.3µM*	3.3µM*	13µM*	1.2µM*	3.3µM*	4.6µM*	4.6µM*
CCN(CC)CCN(C(=O)c1ccc2c(c1)OCCO2)c1nc2cc3c(cc2s1)OCO3	-22%	-2%	8%	-8%	0%	i	·	·	·	·
Cn1cc(-c2cnc3c(NC=O)cc(-c4cccc(C(F)(F)F)c4)cn23)cn1	-22%	?	11µM*	0%	-44%	i	23µM*	-19%	?	40%
CCc1cccc2c(C(=O)COC(=O)c3ccccc3)c[nH]c12	2%	-1%	19%	63%	0%	i	·	·	·	·
CN1CCN(Cc2cc(COCc3ccccc3)c3cccnc3c2O)CC1	-30%	?	4.5µM*	4µM*	?	?	-18%	?	7.3µM*	5%
Cc1cccc(C(=O)Nc2cccc3cccnc23)c1	-22%	0%	-17%	31%	3%	i	·	·	·	·
CCOC(=O)c1ccc(NC(=O)c2nc(SC(C)C)ncc2Cl)cc1	-24%	·	-19%	-24%	·	i	·	·	·	·
O=S(=O)(NCCc1cn(S(=O)(=O)c2ccccc2)c2ccccc12)c1ccccc1	4%	·	-4%	·	·	·	·	·	·	·
COc1ccc(OC)c2sc(NC(=O)c3ccc(S(=O)(=O)N4CCCC4)cc3)nc12	-24%	·	1%	6%	·	i	·	·	·	·
CC(C)n1ncc2c(C(=O)N3CCN(Cc4ccc(Cl)s4)CC3)cc(C3CC3)nc21	-1%	-12%	10µM*	-9%	3%	?	?	-29%	?	-9%
O=C(C=Cc1c(C(=O)O)[nH]c2cc(Cl)cc(Cl)c12)Nc1ccccc1	·	·	·	7%	·	·	·	·	·	·
CCS(=O)(=O)c1ncc(Cl)c(C(=O)Nc2ccc(S(=O)(=O)N3CCC(C)CC3)cc2)n1	1.8µM*	3.7µM*	4.5µM*	-23%	2.9µM*	14µM*	4.6µM*	4.6µM*	2.1µM*	9.2µM*
COc1ccc(NC2=C(NC(C)=O)C(=O)c3ccccc3C2=O)cc1	-24%	?	-35%	-41%	-26%	?	·	·	·	·
Oc1c(Cl)cc(CN2CCOCC2)c2cccnc12	-49%	5.8µM*	2.5µM*	·	7.3µM*	?	?	?	?	6%
COC(=O)CCS(=O)(=O)c1nc(-c2ccccc2)cc(C(F)(F)F)n1	14µM*	3.5µM*	5µM*	?	7.1µM*	·	4.6µM*	15µM*	2.1µM*	?
CC(C)CCn1c(SCc2cccc(F)c2)nc2ccsc2c1=O	-29%	·	?	·	·	·	·	·	·	·
CN1CCCC(CNC(=O)c2cnn(-c3ncc4c(n3)-c3ccccc3CC4)c2C2CC2)C1 (stereo unspecified)	·	·	·	·	·	i	·	·	·	·
COc1cc(C(=O)N/N=C(\C)c2ccccn2)cc(OC)c1OC	-2%	?	1.3µM*	-13%	?	i	7.3µM*	-17%	3.7µM*	-11%
COC(=O)C1=C(Cn2cnc3ccccc32)NC(=O)NC1c1cc(C)ccc1C (stereo unspecified)	-15%	-23%	10%	-7%	-16%	i	·	·	·	·
COc1ccc(-c2cc3nc(NCC4CCCCC4)n(C)c(=O)c3s2)cc1OC	-29%	?	10µM*	?	17%	?	?	?	?	65%
Cc1c(C(=O)N2CCCC2)sc2ncnc(NCCCN3CCOCC3)c12	·	·	·	·	·	i	·	·	·	·
CC(=O)Nc1ccc(S(=O)(=O)c2ccnc3cc(Cl)ccc23)cc1	-75%	?	10µM*	·	?	i	23µM*	?	21µM*	15%
COc1ccc(NC(=O)C2(C)Cc3c(-c4ccccc4)ccnc3O2)cc1OC (stereo unspecified)	-18%	-21%	0%	-11%	-1%	i	·	·	·	·
COc1ccc(Cl)cc1C(=O)NCC(c1ccc(N(C)C)cc1)N1CCCC1 (stereo unspecified)	-8%	·	-1%	·	·	·	·	·	·	·
Fc1ccc(-c2csc3ncnc(N4CCc5ccccc5C4)c23)cc1	-30%	-13%	18µM*	-15%	-5%	?	16µM*	?	?	20%

Assay outcomes from PubChem BioAssay.
